Source: PubChem BioAssay
JMJD2C inh – blocks human GASC-1 demethylase activity. 330,000 tested, 0.069% active. Q9H3R0. AID 2099. inhibition, % at 2.35 µM. GST-JMJD2C(1-420) H3K9me3 demethylation, DELFIA europium;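 active = more than half of a compound's replicate wells show inhibition beyond 50%, single wells judged on their own value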;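 also: signal counts dimethyl H3K9 product captured on neutravidin plate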
PolyA inh – inhibitors of polyadenylation in S. cerevisiae; S. cerevisiae SKY197-pL101 polyadenylation reporter, beta-gal luminescence; efflux-impaired pdr1/pdr3 knockout yeast; score 100 = 6 SD above DMSO; activity score, % at 12 µM; 300,000 tested, 0.02% active;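 active = lowest replicate activity score at least 50, where 100 means six control SD above control mean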;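 also: yeast exposed to compound for 9 h at 30 °C; higher score means more reporter readthrough which indicates perturbed polyadenylation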
Efflux pump mplx – antifungal efflux pump inhibition, Nile Red retention; inhibition, % at 10 µM; 330,000 tested, 0.44% active; S. cerevisiae Candida pump triplex;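 active = plate passing quality check with inhibition over a set limit, or well fluorescence over plate mean plus 4 SD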;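 also: Nile Red retained in pooled yeast measured as flow cytometry median fluorescence; higher means more Nile Red kept so more efflux inhibition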
HDAC3 inh – inhibitors of human histone deacetylase 3. O15379. recombinant HDAC3, fluorogenic peptide/trypsin coupled, fluorescence. inhibition, % at 8.3 µM. 320,000 tested, 0.15% active; in the data active = inhibition above about 26%, passing the limit was not always enough
Target sequence (O15379 whole entry, looked up): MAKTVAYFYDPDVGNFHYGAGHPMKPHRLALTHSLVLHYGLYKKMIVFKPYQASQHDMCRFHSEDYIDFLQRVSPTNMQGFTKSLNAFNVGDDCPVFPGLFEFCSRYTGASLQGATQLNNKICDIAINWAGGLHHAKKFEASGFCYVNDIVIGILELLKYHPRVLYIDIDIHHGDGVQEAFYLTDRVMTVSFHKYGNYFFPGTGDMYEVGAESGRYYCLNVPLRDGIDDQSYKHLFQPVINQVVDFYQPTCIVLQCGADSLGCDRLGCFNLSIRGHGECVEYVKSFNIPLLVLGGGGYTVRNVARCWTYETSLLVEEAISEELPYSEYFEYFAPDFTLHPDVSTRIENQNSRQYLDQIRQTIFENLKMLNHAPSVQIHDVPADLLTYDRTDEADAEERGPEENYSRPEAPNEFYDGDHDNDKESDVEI
NALP3 yeast inh – blocks the NALP3 inflammasome reconstituted in yeast; Yeast reconstituted NLRP3/ASC/caspase-1, beta-gal luminescence, 24 h; inhibition, % at 10 µM; 330,000 tested, 0.39% active; AID 2825;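 active = inhibition of 50% or more; inactive = inhibition below 50%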
NALP1 yeast inh – inhibitors of NALP1 inflammasome in yeast | S. cerevisiae NALP1/ASC/caspase-1 growth, X-gal OD620, 72 h | inhibition, % at 10 µM | 280,000 tested, 0.61% active; in the data active = inhibition mostly above about 24%, no sharp cut-off; inactive = mostly below about 32%
Numbers stand for hits; 0 = inactive; - = no result given. Most compounds without a hit are left out; they make up all but 1.5% or so of the library.

SMILES | JMJD2C inh | PolyA inh | Efflux pump mplx | HDAC3 inh | NALP3 yeast inh | NALP1 yeast inh
COCc1c(C(=O)NC(C)c2ccc(S(N)(=O)=O)cc2)oc2ccccc12 (centres undefined) | 0 | 0 | 0 | 0 | 0 | 0
COc1ccccc1OCc1cc(C(=O)N2CCN(C)C(c3ccccc3)C2)no1 (centres undefined) | 0 | 0 | 0 | 0 | 0 | 0
Cc1nc(-c2ccccn2)nc(N(C)c2ccccc2)c1Cl | 0 | 0 | 0 | 0 | 0 | 0
O=C(CCc1nc2cccnc2n1Cc1ccccc1)N1CCOCC1 | 0 | 0 | 0 | 0 | 0 | 36
CCS(=O)(=O)NCc1ccc2[nH]c3c(c2c1)CCCC3 | 0 | 0 | 1.3 | 0 | 0 | 0
COc1ccc(C2(CNC(=O)c3ccc(N)cc3)CCCC2)cc1 | 0 | 0 | 0 | 0 | 0 | 42
O=C(N/N=C/c1ccc(F)cc1)c1ccccc1 | 0 | 0 | 0 | 0 | 0 | 32
CCN(CC)CCCN(Cc1cc2ccc(C)c(C)c2[nH]c1=O)C(=O)NC1CCCCC1 | 0 | 0 | 0 | 0 | 0 | 23
COc1ccccc1OCC(=O)NCCSCc1ccccc1Cl | 0 | 0 | 0 | 0 | 0 | 51
Cc1ccc(C2OC(=O)C=C2c2ccccc2)cc1 (centres undefined) | 0 | 0 | 0 | 0 | 0 | -
Cc1ccsc1/C=C1/NC(=O)N(Cc2ccc(F)cc2)C1=O | 0 | 0 | 0 | 0 | 0 | 34
OCCN1CCN(CC(O)COc2ccc3c(c2)OCO3)CC1 (centres undefined) | 0 | 0 | 0 | 0 | 0 | 0
COc1ccc(C)cc1S(=O)(=O)N(C)CC(=O)N1CCN(C)CC1 | 0 | 0 | 0 | 0 | 0 | 40
C#CCOC(=O)c1ccccc1C(=O)n1nnc2ccccc21 | 0 | 0 | 0 | 94 | 0 | 0
CCCCN(Cc1ccccc1)C(=O)C1CCC(=O)N(CCc2ccccn2)C1 (centres undefined) | 0 | 0 | 0 | 0 | 0 | 0
CCn1c(NCc2ccco2)nc2ccccc21 | 0 | 0 | 0 | 0 | 0 | 24
Cc1cc(N2CCOCC2)nc2ccc(Cl)cc12 | 0 | 0 | 0 | 0 | 0 | 0
Cc1ccc(NC(=O)Cn2nnc(C(=O)Nc3ccc(F)c(Cl)c3)c2N)cc1 | 0 | 0 | 0 | 0 | 0 | 37
Cc1ccc(NC(=O)CCN2C(=O)NC(C)(C)C2=O)cc1F | - | - | - | - | 0 | -
C=CCn1c(SCc2cc(=O)n3ccsc3n2)nc2cc(Cl)ccc2c1=O | 0 | 0 | 0 | 0 | 0 | 0
O=C(Cn1ncc(Cl)c(Cl)c1=O)N1CCN(S(=O)(=O)c2ccc3ccccc3c2)CC1 | 0 | - | 0 | 0 | 0 | 0
Cc1ccc(C(=O)N2CCN(c3ccccc3)CC2)cc1S(=O)(=O)N1CCCC1 | 0 | 0 | 0 | 0 | 0 | 0
CC(C)Cc1nnc(NC(=O)CCC(=O)NC2CC2)s1 | 0 | 0 | 0 | 0 | 0 | 38
O=C(COC(=O)C1CC1)NC(=O)c1ccccc1 | 0 | - | 0 | 0 | 0 | -
CC(/C=N/NC(=O)c1ccc(Br)cc1)=C\c1ccccc1 | 0 | 0 | 0 | 0 | 0 | 36
SMILES | JMJD2C inh | PolyA inh | Efflux pump mplx | HDAC3 inh | NALP3 yeast inh | NALP1 yeast inh
COc1ccccc1N1CCN(C(=O)c2oc3c(c2C)C(=O)CC(C)(C)C3)CC1 | 0 | 0 | 0 | 0 | 0 | 0
CC(=S)/C=C1\Sc2ccccc2N1C | 0 | 0 | 0 | 0 | 0 | 0
Cc1ccc(C(=O)n2nnc3ccccc32)cc1 | 0 | 0 | 0 | 97 | 0 | -
COc1ccc(/C=C/C(=O)NC2CCCCCCC2)cc1S(=O)(=O)N1CCOCC1 | 0 | 0 | 0 | 0 | 0 | 0
Cc1c2cc(O)c(=O)cc-2oc2cc(O)c(O)cc12 | 0 | 0 | 1.0 | 0 | 0 | 0
NS(=O)(=O)c1ccc(CCNC(=O)CCNC(=O)c2ccco2)cc1 | 0 | 0 | 0 | 0 | 0 | 0
CCOC(=O)Cc1c(C)nc2c(-c3ccc(OC)cc3)c(C)nn2c1C | 0 | 0 | 0 | 0 | 0 | 43
COC(=O)CSc1nnc(CNS(=O)(=O)c2ccc(Br)cc2)n1C | 0 | 0 | 0 | 0 | 0 | 0
CCOCCCNC(=O)c1ccc(OC)cc1 | 0 | 0 | 0 | - | 0 | 28
